For eight targets, log2 fold change results are on record in the supplement of paper PMC10849652.

The full data set covers some 7,900 targets. This sample favours those with a hit. About 0.6% of all pairs of compound and target were hits. A number with no mark means an inactive call.

Common to all, as to test: log2 fold change, soluble protein after heating vs DMSO (PISA); higher = thermal stabilisation; K562 cells, 10 uM, 30 min; active = over 0.2 and 3.5 SD of the protein, either way, in both replicates (recomputed)
Compound in test [1]: COC1=CC=C(C=C1)CN2C=CC3=C2C=C(C=C3)C(=O)NO
The gist of the method: (§1)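 K562 cells (2×10^6 cells/mL) were treated with 10 μM compound for 30 min, and aliquots were heated for 3 min over 48°C-58°C. Pooled aliquots were extracted in PBS with 0.5% NP-40 at 4°C, and the supernatant after 21,000xg for 90 min was measured by TMTpro 16plex LC-MS/MS with channel sums equalised. Reported thermal stability, relative to control samples and from duplicates, is a log2 fold change.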

Compound in a further test: CON(C)C(=O)N1N=C(c2cc(F)ccc2F)S[C@@]1(CCCN)c1ccccc1 [filanesib]
The method, boiled down: as §1

Compound in another test: CO[C@H]1C[C@@H]2CC[C@@H](C)[C@@](O)(O2)C(=O)C(=O)N2CCCC[C@H]2C(=O)O[C@H]([C@H](C)C[C@@H]2CC[C@H](n3cnnn3)[C@H](OC)C2)CC(=O)[C@H](C)/C=C(\C)[C@@H](O)[C@@H](OC)C(=O)[C@H](C)C[C@H](C)/C=C/C=C/C=C/1C [zotarolimus]
The method, boiled down:
as §1

Compound in a further test: COc1cc(C(=O)O)ccc1NC(=O)[C@@H]1N[C@@H](CC(C)(C)C)[C@](C#N)(c2ccc(Cl)cc2F)[C@H]1c1cccc(Cl)c1F [idasanutlin]
The method, boiled down: as §1

Compound in another test: COc1cc(Nc2ncc3c(n2)-c2ccc(Cl)cc2C(c2c(F)cccc2OC)=NC3)ccc1C(=O)O [alisertib]
The method, boiled down:
as §1

Compound in test [2]: COc1cc2nc(-c3cc(F)ccc3O)nc(N[C@@H]3CNC[C@H]3C(C)(C)O)c2cc1OC
The method, boiled down:
as §1

Compound in a further test: COc1cc2ncnc(Nc3ccc(F)c(Cl)c3)c2cc1OCCCN1CCOCC1 [gefitinib]
The gist of the method:
as §1

Compound in test [3]: COc1cccc2cc(-c3nc([C@H]4CC[C@H](C(=O)O)CC4)n4ncnc(N)c34)[nH]c12
The method, boiled down: as §1

Compound in a further test: CS(=O)(=O)CCNCc1ccc(-c2ccc3ncnc(Nc4ccc(OCc5cccc(F)c5)c(Cl)c4)c3c2)o1 [lapatinib]
The method, boiled down:
as §1

Compound in another test: CS(=O)(=O)N1CCN(Cc2cc3nc(-c4cccc5[nH]ncc45)nc(N4CCOCC4)c3s2)CC1 [pictilisib]
The gist of the method:
as §1

Compound in test [4]: CS(=O)(=O)c1ccc(-c2cnc(N)c(C(=O)Nc3ccccc3)n2)cc1
The method, boiled down: as §1

Compound in a further test: C[C@@H](Oc1cc(-c2cnn(C3CCNCC3)c2)cnc1N)c1c(Cl)ccc(F)c1Cl [crizotinib]
The method, boiled down:
as §1

Compound in test [5]: C[C@H](C1=CC=C(C=C1)C(=O)NC2=C3C=CNC3=NC=C2)N
The method, boiled down: as §1

Compound in the next test: C[C@H](Nc1ncnc2nc[nH]c12)c1cc2cccc(Cl)c2c(=O)n1-c1ccccc1 [duvelisib]
The gist of the method: as §1

Compound in a further test: Cc1cc(Nc2cc(CN3CCOCC3)c3nc(C)c(Cc4ccc(Cl)cc4F)n3n2)n[nH]1 [gandotinib]
The gist of the method:
as §1

Compound in another test: Cc1cc(Nc2cc(N3CCN(C)CC3)nc(Sc3ccc(NC(=O)C4CC4)cc3)n2)n[nH]1 [tozasertib]
The gist of the method:
as §1

Compound in test [6]: Cc1cc(SCc2sc(-c3ccc(C(F)(F)F)cc3)nc2C)ccc1OCC(=O)O
The gist of the method: as §1

Compound in the next test: Cc1ccc(-n2nc(C(C)(C)C)cc2NC(=O)Nc2ccc(OCCN3CCOCC3)c3ccccc23)cc1 [doramapimod]
The method, boiled down:
as §1

Compound in the next test: Cc1ccc(C(=O)N(CCCN)[C@@H](c2nc3cc(Cl)ccc3c(=O)n2Cc2ccccc2)C(C)C)cc1 [ispinesib]
The method, boiled down: as §1

Compound in test [7]: C[C@@H]1COCCN1C2=NC(=NC(=C2)C3(CC3)S(=O)(=O)C)C4=C5C=CNC5=CC=C4
The gist of the method:
as §1

Sequence of UniProt Q9UER7 (Q9UER7 whole entry, looked up): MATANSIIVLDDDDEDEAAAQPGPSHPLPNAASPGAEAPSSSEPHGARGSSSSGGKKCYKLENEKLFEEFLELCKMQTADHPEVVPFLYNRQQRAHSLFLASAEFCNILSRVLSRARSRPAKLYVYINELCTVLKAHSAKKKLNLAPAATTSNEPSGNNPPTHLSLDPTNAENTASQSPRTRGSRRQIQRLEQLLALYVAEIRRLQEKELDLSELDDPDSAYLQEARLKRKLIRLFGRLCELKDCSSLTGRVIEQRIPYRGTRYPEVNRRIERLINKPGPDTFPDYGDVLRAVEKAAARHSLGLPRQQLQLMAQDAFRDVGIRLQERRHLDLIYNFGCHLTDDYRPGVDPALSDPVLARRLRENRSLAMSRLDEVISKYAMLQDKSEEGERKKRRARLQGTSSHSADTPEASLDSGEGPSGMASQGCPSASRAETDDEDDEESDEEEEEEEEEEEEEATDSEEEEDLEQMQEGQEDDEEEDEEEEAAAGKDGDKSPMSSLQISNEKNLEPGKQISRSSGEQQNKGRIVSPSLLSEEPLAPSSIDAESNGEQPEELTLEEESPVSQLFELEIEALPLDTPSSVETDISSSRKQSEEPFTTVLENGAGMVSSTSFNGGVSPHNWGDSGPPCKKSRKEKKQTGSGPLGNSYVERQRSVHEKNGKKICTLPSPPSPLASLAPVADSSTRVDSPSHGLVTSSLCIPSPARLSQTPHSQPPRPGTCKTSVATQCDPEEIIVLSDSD
Sequence of UniProt P09668 (P09668 whole entry, looked up): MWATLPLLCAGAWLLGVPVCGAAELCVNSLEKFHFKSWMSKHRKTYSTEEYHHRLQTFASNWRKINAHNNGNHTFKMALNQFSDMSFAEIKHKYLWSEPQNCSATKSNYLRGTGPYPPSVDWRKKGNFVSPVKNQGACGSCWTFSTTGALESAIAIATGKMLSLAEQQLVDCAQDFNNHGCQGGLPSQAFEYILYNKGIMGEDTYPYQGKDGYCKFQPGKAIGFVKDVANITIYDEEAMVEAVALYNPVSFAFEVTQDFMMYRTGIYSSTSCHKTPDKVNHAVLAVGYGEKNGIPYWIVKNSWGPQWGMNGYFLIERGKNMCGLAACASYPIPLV
Sequence of UniProt P50570 (P50570 whole entry, looked up): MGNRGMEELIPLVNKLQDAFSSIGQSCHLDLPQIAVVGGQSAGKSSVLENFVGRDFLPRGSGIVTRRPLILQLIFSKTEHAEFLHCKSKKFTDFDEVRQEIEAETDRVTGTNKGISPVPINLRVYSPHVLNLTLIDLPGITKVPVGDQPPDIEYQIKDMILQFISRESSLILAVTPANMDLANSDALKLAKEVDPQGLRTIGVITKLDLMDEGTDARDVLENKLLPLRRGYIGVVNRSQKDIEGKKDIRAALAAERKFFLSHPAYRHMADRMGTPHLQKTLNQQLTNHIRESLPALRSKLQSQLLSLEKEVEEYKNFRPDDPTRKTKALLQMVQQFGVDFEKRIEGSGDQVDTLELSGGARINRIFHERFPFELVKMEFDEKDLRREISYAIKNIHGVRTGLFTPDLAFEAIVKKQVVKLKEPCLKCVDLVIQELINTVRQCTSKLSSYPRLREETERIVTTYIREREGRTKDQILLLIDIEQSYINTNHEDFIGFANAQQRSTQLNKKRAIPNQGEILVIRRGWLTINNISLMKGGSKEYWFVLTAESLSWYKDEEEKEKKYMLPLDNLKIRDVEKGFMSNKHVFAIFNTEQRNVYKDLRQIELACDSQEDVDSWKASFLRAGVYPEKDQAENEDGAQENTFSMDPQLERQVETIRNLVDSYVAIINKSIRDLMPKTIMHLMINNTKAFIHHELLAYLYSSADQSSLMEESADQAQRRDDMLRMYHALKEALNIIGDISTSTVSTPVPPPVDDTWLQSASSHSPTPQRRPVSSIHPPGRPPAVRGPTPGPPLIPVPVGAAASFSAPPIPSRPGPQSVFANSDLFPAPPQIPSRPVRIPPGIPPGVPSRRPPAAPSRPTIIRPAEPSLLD
Sequence of UniProt Q8N8J7 (Q8N8J7 whole entry, looked up): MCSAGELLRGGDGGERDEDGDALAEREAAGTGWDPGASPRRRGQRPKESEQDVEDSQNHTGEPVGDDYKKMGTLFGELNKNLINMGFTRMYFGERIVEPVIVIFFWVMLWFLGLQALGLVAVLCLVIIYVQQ
Sequence of UniProt Q03468 (Q03468 whole entry, looked up): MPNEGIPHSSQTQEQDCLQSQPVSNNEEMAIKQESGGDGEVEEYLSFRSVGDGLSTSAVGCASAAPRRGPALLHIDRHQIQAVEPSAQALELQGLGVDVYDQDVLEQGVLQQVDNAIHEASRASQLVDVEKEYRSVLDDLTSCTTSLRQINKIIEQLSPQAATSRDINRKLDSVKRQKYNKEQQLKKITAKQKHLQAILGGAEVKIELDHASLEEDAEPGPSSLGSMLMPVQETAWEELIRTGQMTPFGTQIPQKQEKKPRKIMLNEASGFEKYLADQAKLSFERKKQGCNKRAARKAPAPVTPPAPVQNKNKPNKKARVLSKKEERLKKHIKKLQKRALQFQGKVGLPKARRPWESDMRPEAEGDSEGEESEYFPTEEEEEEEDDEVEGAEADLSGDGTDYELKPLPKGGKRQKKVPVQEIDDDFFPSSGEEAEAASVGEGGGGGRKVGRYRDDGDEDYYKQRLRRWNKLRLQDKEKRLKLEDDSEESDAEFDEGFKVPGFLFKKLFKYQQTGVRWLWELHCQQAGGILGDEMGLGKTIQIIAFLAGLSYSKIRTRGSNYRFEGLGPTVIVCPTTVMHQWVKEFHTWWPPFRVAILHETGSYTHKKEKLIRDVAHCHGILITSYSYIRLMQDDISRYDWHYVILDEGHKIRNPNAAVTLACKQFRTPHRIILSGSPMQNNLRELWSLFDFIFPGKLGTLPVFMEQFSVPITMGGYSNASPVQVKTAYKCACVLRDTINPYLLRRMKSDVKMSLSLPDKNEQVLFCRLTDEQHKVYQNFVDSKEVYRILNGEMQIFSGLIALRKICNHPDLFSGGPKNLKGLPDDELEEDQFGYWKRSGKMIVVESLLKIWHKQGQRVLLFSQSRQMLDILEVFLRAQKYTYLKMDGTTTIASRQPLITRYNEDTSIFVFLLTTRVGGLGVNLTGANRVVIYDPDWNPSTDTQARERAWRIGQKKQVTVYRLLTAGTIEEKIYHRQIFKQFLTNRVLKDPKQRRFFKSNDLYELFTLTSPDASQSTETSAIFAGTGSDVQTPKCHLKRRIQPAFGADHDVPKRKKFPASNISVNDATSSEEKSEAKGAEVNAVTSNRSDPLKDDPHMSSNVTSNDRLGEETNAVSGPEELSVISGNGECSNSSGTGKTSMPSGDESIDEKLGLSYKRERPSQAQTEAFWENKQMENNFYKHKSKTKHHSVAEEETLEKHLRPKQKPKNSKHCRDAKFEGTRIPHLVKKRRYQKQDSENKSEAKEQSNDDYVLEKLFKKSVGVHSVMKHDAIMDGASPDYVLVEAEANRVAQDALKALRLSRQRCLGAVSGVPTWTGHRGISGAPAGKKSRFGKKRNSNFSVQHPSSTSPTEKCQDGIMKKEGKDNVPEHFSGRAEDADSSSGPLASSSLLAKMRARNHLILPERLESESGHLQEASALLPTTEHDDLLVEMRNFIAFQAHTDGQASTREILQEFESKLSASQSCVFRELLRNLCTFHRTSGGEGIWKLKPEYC
Sequence of UniProt Q9NX74 (Q9NX74 whole entry, looked up): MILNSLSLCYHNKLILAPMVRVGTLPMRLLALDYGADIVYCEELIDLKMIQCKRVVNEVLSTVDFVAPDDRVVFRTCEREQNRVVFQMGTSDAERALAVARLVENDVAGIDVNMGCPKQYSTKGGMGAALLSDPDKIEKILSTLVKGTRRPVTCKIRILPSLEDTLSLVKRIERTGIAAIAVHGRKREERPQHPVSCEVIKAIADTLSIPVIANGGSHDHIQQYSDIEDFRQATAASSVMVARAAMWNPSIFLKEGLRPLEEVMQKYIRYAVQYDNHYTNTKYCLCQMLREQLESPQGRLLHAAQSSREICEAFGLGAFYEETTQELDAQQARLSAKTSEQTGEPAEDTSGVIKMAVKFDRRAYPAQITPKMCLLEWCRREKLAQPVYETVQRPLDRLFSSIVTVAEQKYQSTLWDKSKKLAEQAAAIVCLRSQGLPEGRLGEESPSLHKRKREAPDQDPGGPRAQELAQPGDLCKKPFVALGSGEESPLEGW
Sequence of UniProt Q9NSI2 (Q9NSI2 whole entry, looked up): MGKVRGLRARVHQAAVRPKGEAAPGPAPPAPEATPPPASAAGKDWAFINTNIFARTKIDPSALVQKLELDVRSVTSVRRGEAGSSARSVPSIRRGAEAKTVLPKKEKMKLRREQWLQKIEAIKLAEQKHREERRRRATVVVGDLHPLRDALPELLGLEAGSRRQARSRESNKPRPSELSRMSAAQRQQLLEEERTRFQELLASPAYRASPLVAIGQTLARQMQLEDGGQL

As for FAM241A (UniProt Q8N8J7), the log2 fold change in [1] was 0.226; with filanesib, -0.828 (active); with zotarolimus it was -0.045; with idasanutlin, 0.018; in the test with alisertib it was -0.038; in test [2], 0.042. The log2 fold change was 0.044 with gefitinib; -0.006 in [3]; -0.038 with lapatinib; 0 with pictilisib; -0.235 in test [4]; 0.117 with crizotinib. For the same target, the log2 fold change was -0.007 in test [5]; -0.016 in the test with duvelisib; -0.077 with gandotinib; -0.027 with tozasertib; -0.034 in [6]; -0.018 with doramapimod. In addition, the log2 fold change with ispinesib is -0.069.

As for DNM2 isoform 4 (UniProt P50570), the log2 fold change was 0.455 in [1]; 0.021 in the test with filanesib; 0.273 in the test with zotarolimus; 0.316 in the test with alisertib; -0.013 with gefitinib; -0.272 in test [3]. For the same target, the log2 fold change was -0.123 with pictilisib; -0.302 in test [4]; -0.087 with crizotinib; -0.039 in [7]; -0.087 in test [5]; 0.159 with duvelisib. In addition, the log2 fold change in the test with gandotinib is 0.126; in test [6], 0.5; in the test with doramapimod, -0.203; with ispinesib, 0.092.

In the case of CTSH (UniProt P09668), the log2 fold change in test [1] is 0.066; in the test with filanesib, -0.072; with zotarolimus, -0.046; with idasanutlin it was 0.029; with alisertib it was -0.06; in test [2] it was 0.021. Also, the log2 fold change was 0.025 with gefitinib; 0.084 in [3]; 0.018 in the test with lapatinib; 0.019 with pictilisib; 0.032 in test [4]; -0.249 (active) with crizotinib. In addition, the log2 fold change in test [7] was 0.074; in [5], -0.02; in the test with duvelisib it was -0.034; in the test with gandotinib, 0.031; with tozasertib, -0.068; in [6], -0.068. The log2 fold change in the test with doramapimod was 0.023; with ispinesib, -0.221.

In the case of ERCC6 (UniProt Q03468), the log2 fold change in [1] was -0.067; with filanesib, -0.268; with zotarolimus, 0.102; with idasanutlin, -0.14; in the test with alisertib, 0.102; in [2], -0.002. The log2 fold change with gefitinib is 0.026; in [3], -0.042; with lapatinib, 0.077; with pictilisib, -0.04; in [4] it was -0.12; with crizotinib, 0.061. Also, the log2 fold change in test [7] was 0.011; in test [5], -0.127; in the test with duvelisib, 0.044; with gandotinib, 0.017; with tozasertib, -0.051; in [6] it was -0.103. Further, the log2 fold change was 0.053 with doramapimod and 0.152 in the test with ispinesib.

With DUS2 (UniProt Q9NX74), the log2 fold change in test [1] is -0.02; with filanesib, -0.014; in the test with zotarolimus, -0.041; with idasanutlin, -0.004; with alisertib, -0.075; in test [2], 0.059. Further, the log2 fold change with gefitinib was 0.04; in [3], -0.11; in the test with lapatinib, 0.043; with pictilisib, -0.128; in test [4], -0.017; with crizotinib, 0.048. The log2 fold change is 0.084 in test [7]; 0.045 in test [5]; 0.012 in the test with duvelisib; 0.036 in the test with gandotinib; -0.013 in the test with tozasertib; 0.062 in test [6]. Besides, the log2 fold change was -0.006 with doramapimod and 0.097 in the test with ispinesib.

In the case of DAXX (UniProt Q9UER7), the log2 fold change in [1] was 0.248; with filanesib, 0.008; with zotarolimus it was 0.055; with idasanutlin it was -0.067; in test [2], 0.283; in the test with gefitinib, -0.125. Moreover, the log2 fold change was -0.05 with lapatinib; 0.247 with pictilisib; 0.154 in [4]; 0.098 with crizotinib; 0.106 in [5]; -0.001 with duvelisib. The log2 fold change with gandotinib was 0.313; with tozasertib, -0.167; in test [6], 0.006; with doramapimod, 0; with ispinesib, -0.062.

Regarding FAM207A (UniProt Q9NSI2), the log2 fold change is -0.034 in test [1]; 0.238 with filanesib; 0.009 with idasanutlin; 0.238 with alisertib; 0.108 in test [2]; -0.124 with gefitinib. Also, the log2 fold change in [3] is -0.146; with lapatinib, 0.041; with pictilisib, -0.097; in test [4], 0.009; with crizotinib, 0.075; in [7], 0.08. Also, the log2 fold change is 0.128 with duvelisib; -0.039 with gandotinib; 0.053 with tozasertib; -0.098 in test [6]; 0.101 with doramapimod; -0.077 with ispinesib.

On to DOCK8 (UniProt Q8NF50), for which the log2 fold change in test [1] is 0.475; in the test with filanesib it was 0.464; with zotarolimus it was 0.083; with idasanutlin, 0.217; with alisertib, -0.029; with gefitinib it was 0.006. Moreover, the log2 fold change in [3] is -0.428; with pictilisib, -0.337; in [4], 0.216; with crizotinib, -0.011; in [7], -0.075; in [5], 0.67 (active). For the same target, the log2 fold change was 0.038 with duvelisib; 0.146 with gandotinib; -0.119 with tozasertib; -0.036 in [6]; -0.004 with doramapimod; -0.402 with ispinesib.
